Reference: PubChem BioAssay AID504329 (Southern Research Specialized Biocontainment Screening …, 2011)
The campaign covered roughly 340,000 compounds. About 1,000 (0.29%) were called active. Cut-off read from the data, not from the text of the source: inconclusive = inhibition above about 27% without an active follow-up result; inactive = below that. These entries were drawn from the full list. Results with a measured potency or affinity are listed apart.

Assay: NS1A inhibition, H1N1 influenza, cell based functional assay (AID 504329)
Conditions: percent inhibition, at 12.5 µM, active compounds read high

SMILES | inhibition
O=C(O)C(Cc1ccccc1)N=C(NS(=O)(=O)c1ccccc1)c1ccccc1 (stereo not given) | -1.07% (inactive)
CCOC(=O)C1CCN(Cc2c(O)ccc3ccccc23)CC1 | -4.79% (inactive)
CCOC(=O)C1CCN(Cc2ccc(OC)c(C)c2OC)CC1 | 0.38% (inactive)
Cc1ccc(NCc2ccc(O)c3ncccc23)cc1C | -2.65% (inactive)
Cc1ccc(C)c(S(=O)(=O)N2CCN(Cc3ccc(O)c4ncccc34)CC2)c1 | -17.5% (inactive)
OC1(C#CCN2CCCC2)CCCCC1 | -3.16% (inactive)
Cc1ccc(F)cc1NC(=O)CSc1nnc(CNC(=O)c2ccco2)n1C | -10.7% (inactive)
N#CC(C#N)=C1NC(N)=C(C#N)C(c2ccccc2)=C1C#N | -3.59% (inactive)
CCc1cccc(OCC(=O)N(C)CC(=O)Nc2cccc(F)c2)c1 | -9.68% (inactive)
CCN1CCCc2cc(CN(CCN3CCOCC3)C(=O)Nc3ccc(C)c(C)c3)ccc21 | 22.9% (inactive)
CCOc1ccc(NC(=O)N(CCN2CCOCC2)Cc2ccc3c(c2)CCCN3CC)cc1 | 16.9% (inactive)
O=c1ccc(/C=C/c2ccccc2)nn1Cc1ccc(F)cc1 | 1.19% (inactive)
Cn1c(C(=O)O)cc2cc(Oc3ccccc3)ccc21 | -27.7% (inactive)
O=C1CCC(=O)N1OCCOc1ccccc1 | 6.54% (inactive)
COc1ccc(/C=C/C(=O)OCC(=O)Nc2cccc(C(C)=O)c2)cc1 | -8.13% (inactive)
O=[N+]([O-])c1ccc(CSc2nc3ccccc3o2)cc1 | 11.7% (inactive)
O=[N+]([O-])c1ccc(Cl)cc1Sc1nc2ccccc2o1 | 4.69% (inactive)
CCN(Cc1cnn(C)c1)C(=O)CC1C(=O)NCCN1Cc1cccc(OC)c1OC (stereo not given) | -0.14% (inactive)
C[N+]1=C(/C=C/Nc2ccccc2)C(C)(C)c2ccccc21 | -0.67% (inactive)
C[N+]1=C(/C=C/Nc2ccccc2Cl)C(C)(C)c2ccccc21 | 3.87% (inactive)

SMILES | inhibition
O=c1c(-c2ccccc2)c(O)cc(-c2ccncc2)n1-c1ccc(Cl)cc1 | 1.22% (inactive)
COc1cccc(OC)c1C(=O)Nc1sc2c(c1C(N)=O)CCN(Cc1ccccc1)C2 | 0.91% (inactive)
O=[N+]([O-])c1ccc(C[n+]2cccc3c4ccccc4ccc32)cc1 | -5.37% (inactive)
O=[N+]([O-])c1ccc(C[n+]2cccc3ccccc32)cc1 | 2.93% (inactive)
CN1CCN(C2=C(NS(=O)(=O)c3cccs3)C(=O)c3ccccc3C2=O)CC1 | -3.67% (inactive)
O=C1C(NS(=O)(=O)c2cccs2)=C(N2CCN(Cc3ccccc3)CC2)C(=O)c2ccccc21 | 13.7% (inactive)
O=C1C(NS(=O)(=O)c2cccs2)=C(N2CCN(c3cccc(Cl)c3)CC2)C(=O)c2ccccc21 | 19.4% (inactive)
O=C1C(NS(=O)(=O)c2cccs2)=C(N2CCOCC2)C(=O)c2ccccc21 | 10.6% (inactive)
CCOC(=O)N1CCN(S(=O)(=O)N2CCCC(C(=O)NCc3ccc(OC)cc3)C2)CC1 (stereo not given) | -1.33% (inactive)
CCOC(=O)c1cnc2c(OC)cccc2c1N1CCN(c2ccccn2)CC1 | 3.27% (inactive)
CC(=O)OCCc1c(C)nc2nc[nH]n2c1=O | -2.62% (inactive)
O=C(Cc1ccc(Cl)cc1)Nc1ccccc1C(=O)Nc1ccc(C(=O)O)cc1 | 9.57% (inactive)
O=C1CCN(S(=O)(=O)c2ccccc2)CCN1CCOCc1ccc(Cl)cc1 | -21.7% (inactive)
Cc1ccc(S(=O)(=O)NC(=O)Nc2ccccc2)cc1 | -7.51% (inactive)
Cc1ccc(S(=O)(=O)NC(=O)Nc2ccc(F)cc2)cc1 | -6.14% (inactive)
O=C(CCc1nnc(Cc2ccc(-c3ccccc3)cc2)o1)NCC1CC1 | -11.2% (inactive)
COc1ccc(CCN2CC(C(=O)Nc3ccccc3F)CC2=O)cc1OC (stereo not given) | -13.5% (inactive)
O=C(NCCCn1ccnc1)C(=O)NCC1OCCN1S(=O)(=O)c1ccc(F)cc1 (stereo not given) | 19.7% (inactive)
O=C(NCCCn1ccnc1)C(=O)NCC1OCCN1S(=O)(=O)c1ccc(Cl)cc1 (stereo not given) | 13.8% (inactive)
Cc1ccc(/C=C/C(=O)NC(C)c2ccccc2)cc1 (stereo not given) | 2.36% (inactive)

SMILES | inhibition
O=C(CSCc1ccc([N+](=O)[O-])cc1)Nc1ccccc1C(=O)O | -16.2% (inactive)
O=[N+]([O-])c1cc(Cl)ccc1N1CCOCC1 | 6.25% (inactive)
COc1cc([N+](=O)[O-])c(N2CCOCC2)c([N+](=O)[O-])c1OC | 3.06% (inactive)
Cc1cccc(OC(=O)n2c(=S)oc3cc(Cl)ccc32)c1 | 1.29% (inactive)
CC(C)[C@H](NC(=O)C1CCN(C(=O)[C@@H]2CCCN2)CC1)C(=O)NCc1ccc(F)cc1 | -5.22% (inactive)
COc1ccccc1C(=O)NC(=S)/C=C1/N(C)c2ccccc2C1(C)C | 22.9% (inactive)
Cc1ccc(C(=O)NC(=S)/C=C2\N(C)c3ccccc3C2(C)C)cc1 | 5.06% (inactive)
O=C(COc1cccc(NC(=O)c2cccs2)c1)c1ccc(F)cc1 | -6.64% (inactive)
O=C(NC(=S)NNC(=O)c1ccco1)c1ccc(F)cc1 | 9.62% (inactive)
O=C(NC(=S)NNC(=O)c1cc2ccccc2cc1O)c1ccco1 | 12.9% (inactive)
Cc1onc(-c2ccccc2)c1C(=O)NC(=S)NNC(=O)c1ccccc1O | 20.2% (inactive)
Cc1ccccc1C(=O)NNC(=S)NC(=O)c1cccs1 | -2.01% (inactive)
COc1ccc(C(=O)NC(=S)NNC(=O)c2ccccc2O)cc1 | 0.2% (inactive)
COc1ccccc1C(=O)NNC(=S)NC(=O)c1cccs1 | 8.16% (inactive)
O=C(NNC(=O)c1ccccc1O)c1ccco1 | -15.8% (inactive)
Cc1onc(-c2ccccc2)c1C(=O)NC(=S)NNC(=O)c1ccc(O)cc1 | 22% (inactive)
O=C(c1ccc([N+](=O)[O-])cc1)N(c1ccccn1)c1ccccn1 | 2.4% (inactive)
Cc1ccc(NC(=O)c2cccc(NC(=O)/C=C/c3ccco3)c2)cc1C | -4.7% (inactive)
Cc1cccc(-c2ccc3ncnc(NCc4cccs4)c3c2)c1 | -11% (inactive)
O=C(O)c1cc2ccccc2n1-c1ccccc1 | 16.9% (inactive)
